PubChem BioAssay AID1159580 (chemical genetic matrix, 2015)
Values joined by “and” are separate entries in the source; they are usually repeats but may differ in a detail not shown here. Equal entries are not always repeated. Screen size: about 5,500 compounds; about 2,000 (36%) were called active. About 18% were inconclusive and are not listed. Cut-off read from the data, not from the text of the source: active = normalized growth mostly below about 0.91 (no sharp cut-off); inconclusive = no clear call, values can overlap the other calls; inactive = mostly above about 0.92. This is one part of the list.

Experiment: chemical genetic growth profiling, strain panel (AID 1159580);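 note: tested at 20 µM; growth read once vehicle control cultures reached saturation at 30 °C; 1 = growth at the plate median or of vehicle wells; lower values mean less growth of the strain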
Details: S. cerevisiae deletion strains, growth OD

Measured: normalized growth

O=[N+]([O-])c1cc([As](=O)(O)O)ccc1O
active: locus YDL192W, strain arf1, hits give low values 0.214 | locus YDR101C, strain arx1, hits give low values 0.759 | locus YDR318W, strain mcm21, hits give low values 0.0896 | locus YDR388W, hits give low values 0.112 | locus YDR502C, strain sam2, hits give low values 0.247 | locus YER110C, hits give low values 0.566 | locus YGL078C, strain dbp3, hits give low values 0.406 | locus YGL086W, strain mad1, hits give low values 0.0902 | locus YGR135W, strain pre9, hits give low values 0.089 | locus YGR252W, strain gcn5, hits give low values 0.255 | locus YHR079C, strain IRE1 (second series), hits give low values 0.791 | locus YHR094C, strain hxt1, hits give low values 0.25 | locus YHR200W, strain rpn10, hits give low values 0.26 | locus YIL125W, strain kgd1, hits give low values 0.521 | locus YIR030C, strain dcg1, hits give low values 0.629 | locus YJL168C, strain set2, hits give low values 0.453
inactive: locus YAL013W, strain DEP1, hits give low values 0.987 | locus YAL021C, strain ccr4, hits give low values 0.965 | locus YAL026C, strain drs2, hits give low values 0.975 | locus YAL030W, strain snc1, hits give low values 0.971 | locus YBL061C, strain skt5, hits give low values 0.979 | locus YBR009C, strain hhf1, hits give low values 0.975 | locus YBR021W, strain FUR4, hits give low values 1.01 | locus YBR023C, strain chs3, hits give low values 0.986 | locus YBR171W, strain sec66, hits give low values 0.946 | locus YBR229C, strain ROT2, hits give low values 1 | locus YBR231C, strain swc5, hits give low values 0.946 | locus YBR279W, strain paf1, hits give low values 0.963 | locus YCL011C, strain gbp2, hits give low values 0.991 | locus YCL016C, strain dcc1, hits give low values 0.99 | locus YCL029C, strain bik1, hits give low values 0.914 | locus YCL069W, strain vba3, hits give low values 0.967 | locus YCR088W, strain abp1, hits give low values 0.975 | locus YDL005C, strain med2, hits give low values 0.972 | locus YDL035C, strain GPR1, hits give low values 1 | locus YDL040C, strain nat1, hits give low values 0.958 | locus YDL074C, strain BRE1, hits give low values 0.977 | locus YDL101C, strain DUN1, hits give low values 1 | locus YDL134C, strain PPH21, hits give low values 0.989 | locus YDL185W, strain tfp1, hits give low values 0.978 | locus YDR001C, strain nth1, hits give low values 0.967 | locus YDR069C, strain doa4, hits give low values 0.945 | locus YDR137W, strain rgp1, hits give low values 0.984 | locus YDR150W, strain NUM1, hits give low values 0.987 | locus YDR159W, strain sac3, hits give low values 0.978 | locus YDR162C, strain NBP2, hits give low values 0.962 | locus YDR195W, strain ref2 0.898 | locus YDR297W, strain sur2, hits give low values 0.971 | locus YDR334W, strain swr1, hits give low values 0.958 | locus YDR335W, strain msn5, hits give low values 0.972 | locus YDR392W, strain spt3, hits give low values 0.989 | locus YEL003W, strain gim4, hits give low values 0.963 | locus YEL037C, strain rad23, hits give low values 0.953 | locus YEL061C, strain CIN8 (second series), hits give low values 0.971 | locus YEL061C, strain CIN8, hits give low values 0.993 | locus YER015W, strain faa2, hits give low values 0.958 | locus YER016W, strain bim1, hits give low values 0.997 | locus YER111C, strain swi4, hits give low values 0.949 | locus YER155C, strain BEM2 (second series), hits give low values 0.953 | locus YER155C, strain BEM2, hits give low values 0.998 | locus YER167W, strain BCK2, hits give low values 1.02 | locus YFR010W, strain ubp6, hits give low values 0.949 | locus YGL167C, strain pmr1, hits give low values 0.971 | locus YGL173C, strain kem1, hits give low values 0.964 | locus YGL227W, strain vid30, hits give low values 0.964 | locus YGL240W, strain doc1, hits give low values 0.946 | locus YGL248W, strain PDE1, hits give low values 0.992 | locus YGL253W, strain hxk2, hits give low values 0.963 | locus YGR078C, strain PAC10, hits give low values 0.958 | locus YGR229C, strain SMI1, hits give low values 0.981 | locus YHR013C, strain ard1, hits give low values 0.986 | locus YHR027C, strain rpn1, hits give low values 0.972 | locus YHR030C, strain SLT2, hits give low values 0.998 and 1.06 | locus YHR079C, strain IRE1, hits give low values 1.09 | locus YHR129C, strain ARP1, hits give low values 0.999 | locus YHR142W, strain chs7, hits give low values 0.968 | locus YIL066C, strain RNR3, hits give low values 1.04 | locus YIL073C, strain SPO22, hits give low values 1.06 | locus YJL092W, strain hpr5, hits give low values 0.969 | locus YJL095W, strain BCK1 (second series), hits give low values 0.966 | locus YJL095W, strain BCK1, hits give low values 0.999 and 1.02 | locus YJL115W, strain asf1, hits give low values 0.962 | locus YJL129C, strain trk1, hits give low values 0.936 | locus YJL134W, strain LCB3, hits give low values 0.991 | locus YJL154C, strain vps35, hits give low values 0.945 | locus YJL164C, strain tpk1, hits give low values 1 | locus YJL166W, strain qcr8, hits give low values 0.977 | locus YJL187C, strain SWE1 (second series), hits give low values 1 | locus YJL187C, strain SWE1, hits give low values 0.964 | locus YJR043C, strain POL32, hits give low values 1.02 | locus YJR066W, strain TOR1, hits give low values 0.989
